In PubChem BioAssay one finds composite z-score and z-score data, which are given here for five compounds.

The test system of assay [1] is Wnt5a (protein binding on small-molecule microarray). The assay can be described thus: Wnt5a binders on small-molecule microarray, primary screen, biophysical, 635/667 nm fluorescence (AID 1142).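 Note: fluorescence read at 667 nm with signal to noise per printed feature.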 Particulars: 635 nm fluorescence, higher = more signal.
Assay [2] in a line: cell viability in Huh7 cells, primary screen, cytotoxicity control for HCV replication inhibitor project, CellTiter-Glo luminescence, basal, 48 h (AID 1143).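 Note: Huh7 hepatoma cells carrying a hepatitis C replication reporter with no stimulus; test concentration not given here.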 Particulars: Huh7 HCV replicon, higher = more signal, called active from +8 up or from −8 down. Background: Cellular ATP, detected with luciferase, serves as a proxy for viable cell number.
The nature of assay [3]: P. aeruginosa biofilm formation inhibitors, primary screen, PAO1 strain, BacTiter-Glo luminescence, LB-PBS (AID 1144). The settings on record: 12 h, higher = more signal.
Assay [4] is described as follows: CREB reporter modulators without forskolin, primary screen, cell-based, PC12, CRE-LacZ reporter, unstimulated (AID 1145). The settings on record: no forskolin, luminescence, 4.5 h, higher = more signal, called active from +8 up or from −8 down.
The nature of assay [5]: CREB reporter modulators under forskolin, primary screen, cell-based, PC12, CRE-LacZ reporter, forskolin-stimulated (AID 1146).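 Note: PC12 cells with 6xCRE LacZ reporter stimulated by forskolin 10 µM; beta-galactosidase reporter signal reflecting CREB driven transcription.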 Particulars: luminescence, 4.5 h, higher = more signal, called active from +8 up or from −8 down.
Assay [6] addresses Streptavidin (Streptomyces avidinii) (UniProt P22629). The assay can be described thus: streptavidin binders on small-molecule microarray, primary screen, artefact control for SMM compound annotation, biophysical, 635/667 nm fluorescence (AID 1147).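 Note: signal reflects streptavidin binding to arrayed compounds as a control protein.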 Particulars: streptavidin binding, higher = more signal.
Assay [7] in a line: small-molecule binders of probe aInhba, primary screen, biochemical, small-molecule microarray, 635/667 nm fluorescence (AID 1148).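 Note: score merges 667nm spot fluorescence with signal-to-noise for antibody binding to printed compounds.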 The settings on record: higher = more signal.
The target of assay [8] is Torsin-1A (Homo sapiens) (UniProt O14656). The assay can be described thus: torsin A binders from cell lysate, primary screen, small-molecule microarray, wild-type, 635/667 nm (AID 1149). Particulars: COS7 hTOR1A-WT lysate, 635 nm fluorescence, higher = more signal.
Sequence of Torsin-1A (Homo sapiens) (O14656 whole entry, looked up): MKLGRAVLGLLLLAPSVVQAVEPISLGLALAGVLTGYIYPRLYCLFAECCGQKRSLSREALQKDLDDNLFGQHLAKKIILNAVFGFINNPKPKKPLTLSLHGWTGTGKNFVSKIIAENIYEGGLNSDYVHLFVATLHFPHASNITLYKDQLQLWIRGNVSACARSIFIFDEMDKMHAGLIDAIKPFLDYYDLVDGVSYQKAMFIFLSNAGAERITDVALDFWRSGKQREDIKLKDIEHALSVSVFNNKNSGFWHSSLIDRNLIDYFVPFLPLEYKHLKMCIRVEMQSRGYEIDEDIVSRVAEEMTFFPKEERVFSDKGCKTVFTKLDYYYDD
Assay [9] has the same target. The assay can be described thus: small-molecule binders of mutant TOR1A in lysate, primary screen, cell lysate, small-molecule microarray, COS7 lysate, 635/667 nm fluorescence (AID 1150).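 Note: score pools 667 nm emission and signal to noise measuring lysate protein binding.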 The settings on record: COS7 hTOR1A mutant lysate, 635 nm fluorescence, higher = more signal.
Assay [10] relates to Sonic hedgehog protein (Shh). The assay can be described thus: small-molecule binders of Shh protein, primary screen, biochemical, small-molecule microarray, 635/667 nm fluorescence (AID 1151).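 Note: Shh protein binding to compounds spotted on small-molecule microarray slides; score combines spot fluorescence intensity with signal-to-noise across triplicate slides.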 Particulars: small-molecule microarray binding, 635 nm fluorescence; higher = more signal.
Assay [11] in a line: E. coli DRC41 culture turbidity changes, primary screen, E. coli filamentation inducer project, strain DRC41, OD650, 48 h (AID 1152).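 Note: E. coli MC1000 strain DRC41 lacking acrAB efflux pump and sulA.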 The settings on record: E. coli DRC41 (acrAB sulA), higher = more signal, called active from +8 up or from −8 down.
Assay [12] in a line: small-molecule binders of probe aLefty1, primary screen, biochemical, small-molecule microarray, 635/667 nm fluorescence (AID 1153).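 Note: score merges spot fluorescence with signal-to-noise ratio from the scanned slide images.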 Particulars: higher = more signal.
The nature of assay [13]: PSAC antagonists in infected red cells, primary screen, cell-based, P. falciparum Indochina, OD700, 1 h (AID 1154). The settings on record: P. falciparum Indochina infected RBC osmotic lysis, higher = more signal, called active from +8 up or from −8 down.
Assay [14] is described as follows: PSAC antagonists in infected red cells, primary screen, cell-based, P. falciparum Indochina, OD700, 2 h (AID 1155).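 Note: lysis reports solute entry through the parasite surface anion channel PSAC; channel blockers reduce lysis of infected cells.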 Particulars: P. falciparum Indochina infected erythrocytes, osmotic lysis OD700; higher = more signal, called active from +8 up or from −8 down.
Assay [15] is described as follows: osmotic lysis modulators in infected erythrocytes, primary screen, PSAC antagonist project, cell-based, P. falciparum Indochina, OD700, 3 h (AID 1156). Particulars: higher = more signal, called active from +8 up or from −8 down.
Assay [16] in a line: PSAC antagonists in infected red cells, primary screen, cell-based, P. falciparum Indochina, OD700, 18 h (AID 1157). Particulars: P. falciparum Indochina infected erythrocytes, osmotic lysis OD700, 18 h; higher = more signal, called active from +8 up or from −8 down.
The nature of assay [17]: modulators of S6 phosphorylation in cells, primary screen, cell-based, A549, cytoblot, luminescence, serum-stimulated (AID 1158).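 Note: serum-stimulated A549 lung adenocarcinoma cells; signal is phosphorylated S6 detected by cytoblot immunostaining with HRP secondary.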 Particulars: A549 phospho-S6 cytoblot, 5 h, higher = more signal.
The target of assay [18] is NADPH oxidase 2 (Homo sapiens) (UniProt P04839). The assay can be described thus: NOX2-dependent H2O2 signal modulators, primary screen, NOX inhibitor project, cell-based, HEK293-NOX2, PMA-stimulated, Amplex Red fluorescence (AID 1159). Note: test concentration not given here. Particulars: 45 min, higher = more signal, called active from +8 up or from −8 down.
Sequence of NADPH oxidase 2 (Homo sapiens) (P04839 whole entry, looked up): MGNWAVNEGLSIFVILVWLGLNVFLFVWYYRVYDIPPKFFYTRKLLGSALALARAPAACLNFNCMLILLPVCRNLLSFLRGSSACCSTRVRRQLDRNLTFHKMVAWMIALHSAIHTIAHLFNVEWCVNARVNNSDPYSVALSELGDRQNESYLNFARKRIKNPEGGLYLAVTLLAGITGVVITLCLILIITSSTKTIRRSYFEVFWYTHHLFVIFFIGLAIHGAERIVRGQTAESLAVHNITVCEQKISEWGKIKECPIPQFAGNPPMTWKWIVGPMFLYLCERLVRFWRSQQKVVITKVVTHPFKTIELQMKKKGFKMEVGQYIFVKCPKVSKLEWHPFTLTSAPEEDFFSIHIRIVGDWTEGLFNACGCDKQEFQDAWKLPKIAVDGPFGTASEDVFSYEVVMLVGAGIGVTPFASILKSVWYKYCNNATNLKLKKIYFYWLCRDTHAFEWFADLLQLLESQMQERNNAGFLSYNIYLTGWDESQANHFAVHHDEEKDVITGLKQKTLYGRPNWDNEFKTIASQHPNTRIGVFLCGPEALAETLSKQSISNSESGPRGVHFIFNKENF
Assay [19] concerns the target NADPH oxidase 4 (Homo sapiens) (UniProt Q9NPH5). The assay can be described thus: NOX4-dependent H2O2 signal modulators, primary screen, NOX inhibitor project, cell-based, HEK293-NOX4, tetracycline-induced, Amplex Red fluorescence (AID 1160). The settings on record: 45 min, higher = more signal, called active from +8 up or from −8 down.
For assay [20], the target named is NADPH oxidase 5 (Homo sapiens) (UniProt Q96PH1). The assay can be described thus: NOX5-dependent H2O2 signal modulators, primary screen, NOX inhibitor project, cell-based, HEK293-NOX5, Amplex Red fluorescence (AID 1161). The settings on record: HEK293-NOX5, ionomycin, 45 min, higher = more signal.
Sequence of NADPH oxidase 5 (Homo sapiens) (Q96PH1 whole entry, looked up): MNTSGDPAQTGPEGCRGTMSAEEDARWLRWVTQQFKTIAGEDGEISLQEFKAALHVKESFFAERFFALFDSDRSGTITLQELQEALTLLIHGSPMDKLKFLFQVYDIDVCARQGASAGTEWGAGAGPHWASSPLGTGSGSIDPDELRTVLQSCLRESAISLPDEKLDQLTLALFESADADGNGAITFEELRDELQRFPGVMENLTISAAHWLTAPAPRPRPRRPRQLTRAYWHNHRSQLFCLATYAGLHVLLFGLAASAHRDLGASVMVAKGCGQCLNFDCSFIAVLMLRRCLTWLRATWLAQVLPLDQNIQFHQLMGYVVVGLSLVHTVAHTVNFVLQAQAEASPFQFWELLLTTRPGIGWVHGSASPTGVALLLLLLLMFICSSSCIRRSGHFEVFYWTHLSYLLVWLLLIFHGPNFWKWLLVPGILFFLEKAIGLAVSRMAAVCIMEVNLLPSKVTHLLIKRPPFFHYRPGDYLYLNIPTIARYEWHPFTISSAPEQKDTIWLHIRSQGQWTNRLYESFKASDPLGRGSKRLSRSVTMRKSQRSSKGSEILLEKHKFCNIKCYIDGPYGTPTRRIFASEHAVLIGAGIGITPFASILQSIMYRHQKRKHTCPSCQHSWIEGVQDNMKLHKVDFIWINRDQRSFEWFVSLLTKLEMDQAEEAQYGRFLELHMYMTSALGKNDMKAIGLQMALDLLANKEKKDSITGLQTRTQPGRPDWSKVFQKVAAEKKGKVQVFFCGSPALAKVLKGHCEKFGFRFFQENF

Structures are written as SMILES. Active and inactive are the calls of the source. Unless noted, the rule behind the calls is not given here.

Sequence of NADPH oxidase 4 (Homo sapiens) (Q9NPH5 whole entry, looked up): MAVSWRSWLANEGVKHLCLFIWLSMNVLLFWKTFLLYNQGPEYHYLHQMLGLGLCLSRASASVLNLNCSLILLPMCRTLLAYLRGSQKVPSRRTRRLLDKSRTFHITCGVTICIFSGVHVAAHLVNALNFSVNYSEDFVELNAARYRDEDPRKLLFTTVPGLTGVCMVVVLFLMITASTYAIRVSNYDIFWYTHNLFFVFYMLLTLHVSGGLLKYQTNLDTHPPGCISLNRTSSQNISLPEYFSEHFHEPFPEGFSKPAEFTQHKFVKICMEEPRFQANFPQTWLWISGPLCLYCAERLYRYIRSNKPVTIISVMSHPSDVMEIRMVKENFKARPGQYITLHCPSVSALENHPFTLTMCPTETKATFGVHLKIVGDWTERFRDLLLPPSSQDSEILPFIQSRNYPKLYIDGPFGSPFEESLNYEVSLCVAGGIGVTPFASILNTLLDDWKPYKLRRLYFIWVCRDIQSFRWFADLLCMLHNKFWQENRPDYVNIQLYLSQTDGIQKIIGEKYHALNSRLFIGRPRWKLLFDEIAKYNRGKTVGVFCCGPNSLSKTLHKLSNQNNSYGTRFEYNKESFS
Sequence of Streptavidin (Streptomyces avidinii) (P22629 whole entry, looked up): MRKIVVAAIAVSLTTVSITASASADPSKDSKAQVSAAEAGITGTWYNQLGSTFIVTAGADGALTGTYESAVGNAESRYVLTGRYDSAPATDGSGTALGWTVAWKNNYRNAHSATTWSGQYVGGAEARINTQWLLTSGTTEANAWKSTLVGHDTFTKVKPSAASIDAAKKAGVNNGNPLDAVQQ

Turning to `N[C@@H](Cc1ccccc1)C(=O)NCc1cn(Cc2ccccc2)nn1`, the composite z-score in [1] is -0.0432; in assay [6] it was 0.0584; in assay [7] it was 0.0464; in assay [8], 1.14; in assay [9], 0.186; in [10], 0.822. Moreover, the composite z-score in assay [12] was found to be 0.397. In addition, the z-score in [2] was 0.609 (inactive); in assay [3], 0.391 (inactive); in assay [4], 0.381 (inactive); in assay [5], -0.644 (inactive); in assay [11] it was 0.676 (inactive); in assay [13] it was -0.39 (inactive). The z-score in assay [14] is 0.262 (inactive); in assay [15] it was -0.0107 (inactive); in assay [16], -0.0074 (inactive); in [17] it was 0.0064; in assay [18], 0.64 (inactive); in assay [19] it was 0.359 (inactive). This compound displayed a z-score in assay [20] of 0.255.
Consider `CCCCC(CC)C(O)C1C=CC2C(=O)N(c3ccccc3)C(=O)C2N1Nc1ccc(C#N)cc1` (stereo not given), for which the composite z-score in assay [1] was 0.648; in assay [6], 1.18; in assay [7] it was 0.722; in [8] it was -0.064; in [9] it was 0.68; in [10], -0.387. For the same compound, the composite z-score in assay [12] turned out to be 0.834. In addition, the z-score was 0.308 (inactive) in assay [2]; -1.55 (inactive) in assay [3]; 0.819 (inactive) in [4]; 0.176 (inactive) in [5]; 0.344 (inactive) in [11]; 9.85 (active) in assay [13]. For the same compound, the z-score in assay [14] is 2.68 (inactive); in assay [15], 1.89 (inactive); in assay [16] it was 1.54 (inactive); in [17], -0.423; in [18], 0.414 (inactive); in assay [19], -2.2 (inactive). For the same compound, in [20], the z-score is -1.91.
On to `NC(=O)NCC#Cc1ccc2c(c1)[C@]1(C(=O)N2)[C@H](c2ccccc2OCCO)N2[C@H](c3ccccc3)[C@H](c3ccccc3)OC(=O)[C@H]2[C@@H]1C(=O)O`, for which the composite z-score in [1] was -0.163; in assay [6], 0.333; in assay [7], 0.121; in assay [8], -0.689; in [9], 0.28; in assay [10], 0.028. The compound also displayed a composite z-score in [12] of -0.278. In addition, the z-score in [2] is -1.22 (inactive); in assay [3] it was -1.19 (inactive); in assay [4], 0.595 (inactive); in assay [5] it was 1.36 (inactive); in [11] it was 0.851 (inactive); in assay [13] it was 1.07 (inactive). In addition, the z-score in assay [14] was -0.525 (inactive); in [15], -1.78 (inactive); in [16] it was 0.0482 (inactive); in assay [17] it was 0.171; in assay [18], 2.78 (inactive); in assay [19], 0.517 (inactive). The z-score in assay [20] was -0.123.
With `COc1cc2c(cc1O)C(c1ccc(CN3CCCC3)cc1)N(Cc1cc3c(cc1Br)OCO3)CC2` (stereo not given), the composite z-score in [1] was -0.116; in assay [6], 0.881; in [7], -0.128; in assay [8], -0.231; in assay [9], 0.513; in [10] it was -1.01. Moreover, in [12], the composite z-score was -0.138. Further, the z-score in [2] is -3.59 (inactive); in assay [3], -0.587 (inactive); in assay [4], 0.389 (inactive); in assay [5], -0.0519 (inactive); in [11], -2.4 (inactive); in [13] it was 3.92 (inactive). In addition, the z-score in assay [14] was 0.984 (inactive); in assay [15] it was 0.782 (inactive); in [16] it was 0.526 (inactive); in assay [17], 0.0637; in assay [18], -3.51 (inactive); in [19] it was -2.64 (inactive). For the same compound, in [20], the z-score was -3.57.
As for `C=CC[C@]1(C(=O)N2CCOCC2)COC(c2ccc(OCCCO)cc2)=N1`, the composite z-score in assay [1] was found to be 0.0993; in [6] it was 1.76; in assay [7] it was 0.166; in assay [8], 1.74; in [9], 2.16; in [10], 0.935. Also, the composite z-score in [12] was found to be 0.43. The z-score in assay [2] was -2.76 (inactive); in assay [3] it was -0.974 (inactive); in [4], 2.01 (inactive); in assay [5] it was -0.778 (inactive); in assay [11] it was 0.323 (inactive); in assay [13], 5.33 (inactive). Moreover, the z-score is 0.2 (inactive) in assay [14]; 0.638 (inactive) in assay [15]; 0.301 (inactive) in assay [16]; 0.0334 in assay [17]; -2.25 (inactive) in [18]; -0.335 (inactive) in [19]. In [20], this compound yielded a z-score of -0.859.
